High-throughput results (PubChem BioAssay)
Most compounds without a hit are left out; they make up all but 4.4% or so of the library.
D1 ag: human D1 receptor agonism. AID 504660. 1% of 360,000 active. activation, % at 2 µM. P21728. HEK293 T-REx D1 cells, calcium flux, agonist mode; further: 0% is about no effect
Target sequence (P21728 whole entry, looked up): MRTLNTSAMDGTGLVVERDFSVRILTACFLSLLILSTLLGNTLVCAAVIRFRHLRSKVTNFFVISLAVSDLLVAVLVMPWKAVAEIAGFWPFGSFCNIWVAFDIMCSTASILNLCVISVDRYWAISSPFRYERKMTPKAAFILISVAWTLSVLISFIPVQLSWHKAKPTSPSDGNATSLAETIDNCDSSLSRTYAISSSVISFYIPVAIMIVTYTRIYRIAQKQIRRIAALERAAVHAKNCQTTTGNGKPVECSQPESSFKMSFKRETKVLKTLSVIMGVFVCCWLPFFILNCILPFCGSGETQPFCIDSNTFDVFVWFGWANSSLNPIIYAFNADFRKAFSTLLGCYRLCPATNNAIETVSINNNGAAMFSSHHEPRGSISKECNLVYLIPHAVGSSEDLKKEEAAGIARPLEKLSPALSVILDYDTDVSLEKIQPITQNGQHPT
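Tetracycline-induced HEK293 TREx D1 cells, force-coupled to calcium signalling, were dye-loaded with a no-wash calcium kit. Compound was pin-added after a 10 s baseline. Fluorescence was read kinetically at 1 cycle/s for 180 s, with calcium rises flagged as agonism.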
D1 antagonist: antagonists of human D1 dopamine receptor; P21728; HEK293 TREx D1 cells, calcium flux, dopamine EC80; hits give low values; activity change, negative = inhibition, % at 10 µM; 3.2% of 360,000 active; in the data active means activity change below about -30%; further: on the % scale 0 is the no-effect control and ±100 the full control effect
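Allosteric or orthosteric antagonism assessed as attenuation of the calcium response to EC80 dopamine, added 180 s after compound, in induced HEK293 Trex D1 cells loaded with no-wash calcium dye.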
USP1-UAF1 inh: inhibitors of human USP1/UAF1 deubiquitinase; recombinant USP1/UAF1, Ub-Rhodamine cleavage fluorescence; Potency, µM (titrated, usually from 57.1 µM), for the others: at the highest dose activity change, negative = inhibition, usual class: inhibitors; 0.23% of 390,000 active; active means well fitted inhibition curve with a large enough effect; inconclusive means small, poorly fitted or top-dose-only effect; inactive means no such curve, though single readings can be large or run the other way; further: potency means the concentration at half of the fitted maximal effect; on the % scale 0 is the no-effect control and ±100 the full control effect; nearly all actives have a fitted effect of over 60% in size
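USP1/UAF1 complex (1 nM) preincubated 15 min at room temperature with compound, then Ub-Rho substrate (150 nM final) added. Kinetic fluorescence at 480/540 nm over 6 reads at 60 s intervals; 50 mM HEPES pH 7.8, 0.5 mM EDTA, 0.1 mg/ml BSA, 1 mM TCEP, 0.01% Tween-20.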
TRHR ag: agonists of human TRH receptor; P34981; TRHR cells, calcium flux fluo-8, FDSS agonist mode; activation, % at 2 µM; 0.18% of 360,000 active; AID 493084; further: 0% is about no effect
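Fluo-8-loaded TRHR cells; 10 s baseline, compound added, kinetic Ca2+ fluorescence read 1/s, agonist mode.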
TRHR PAM: allosteric enhancers of human TRH receptor | 0.66% of 360,000 active | AID 493056 | enhancement, % at 2 µM | P34981 | TRHR cells, fluo-8 calcium fluorescence, EC20 TRH enhancement; in the data active means enhancement above about 30%; further: 0% is about no effect
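TRHR-expressing cells loaded with fluo-8 calcium dye were read kinetically (ex 480/em 530) during compound addition, then stimulated with an EC20 of TRH (10 nM final). Enhancement of the Gq-mediated intracellular calcium response was scored.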
D1 PAM: potentiators of human D1 dopamine receptor | P21728 | HEK293 TREx D1 cells, calcium flux, dopamine EC20 potentiation | potentiation, % at 10 µM | 0.036% of 360,000 active; in the data active means potentiation above about 30%; further: 0% is about no effect
* = called active by the depositor; ? = inconclusive; . = no result given. Unless noted, no stated cut-off is given here; in the data, active means activation above about 30%; inactive means the rest.

SMILES | D1 ag | D1 antagonist | USP1-UAF1 inh | TRHR ag | TRHR PAM | D1 PAM
COc1ccc(S(=O)(=O)Nc2ccc3c(c2)OCCO3)cc1Cl | 17.6 | -32.0* | -11.1% | 0.0 | 1.8 | -8.2
CCOC(=O)c1ccc(NS(=O)(=O)c2cc(-c3onc(C)c3C)ccc2C)cc1 | 0.5 | 6.0 | -1.8% | 0.2 | 6.6 | -1.4
COc1ccc(CNC(=O)C2CCN(c3nnc(-n4c(C)ccc4C)s3)CC2)c(OC)c1 | -1.1 | -1.6 | -6.7% | -0.7 | -0.8 | -2.6
Cc1ccc(NS(=O)(=O)c2ccc(Cl)s2)nc1 | 6.1 | 6.5 | -13.9% | 0.6 | -2.8 | 3.8
N#Cc1ccc(NC(=O)COCc2cc(-c3ccc4c(c3)OCO4)on2)cc1 | 4.9 | -39.8* | -17.4% | 0.5 | 1.6 | -2.1
Cc1ccc(Cl)cc1Nc1sc(C(=O)c2ccccc2)c(N)c1S(=O)(=O)c1ccccc1 | 53.7* | -50.9* | -11.5% | 5.8 | -9.8 | 2.6
COc1ccc(C)cc1NC(=O)CN1CCN(c2ccccc2F)CC1 | 12.6 | -9.3 | -4.2% | 0.1 | -0.2 | -2.2
CC(C)(C)c1ccc(C(=O)N2CCN(Cc3cc(=O)n4nc(-c5ccccc5F)sc4n3)CC2)cc1 | 0.7 | -0.1 | -23.0% | 0.0 | 5.4 | 3.9
Cc1c(N/C(=N/S(=O)(=O)c2ccc(Cl)cc2)c2ccccc2)c(=O)n(-c2ccccc2)n1C | 2.2 | -62.5* | . | 0.4 | -24.0 | -1.8
CC(=O)c1cccc(NC(=O)C(C)n2c(=O)cc(C)c3c(C)nn(-c4ccccc4)c32)c1 (configuration not stated) | 3.8 | 3.7 | ? | 0.6 | -5.6 | 0.3
Cc1ccc(C)c(NC(=O)CSc2nc3c([nH]c4ccccc43)c(=O)n2-c2ccc(F)cc2)c1 | 1.5 | -15.2 | -25.1% | -0.1 | -4.1 | -5.5
Cc1ccc(S(=O)(=O)NC(=O)Nc2ccc(C)cn2)cc1 | 0.7 | 8.2 | -1.1% | 0.4 | 11.4 | 2.0
Nc1cccc2cc(S(=O)(=O)O)ccc12 | . | . | 7.08µM* | . | . | .
CN(C)CC(CCC(CN(C)C)C(=O)c1ccccc1)C(=O)c1ccccc1 (configuration not stated) | 3.1 | 6.0 | -10.2% | 0.9 | 2.4 | 0.0
CN1/C(=C\C(=S)NC(=O)c2cccc(Br)c2)C(C)(C)c2ccccc21 | 3.1 | -69.4* | -12.2% | 0.1 | -4.2 | -5.6
CC1=C(c2ccc(C)c(C)c2)S(=O)(=O)N=C1N1CCC(C(=O)NCc2ccc(C)o2)CC1 | 1.5 | -0.8 | -22.3% | -0.2 | 30.5* | -5.1
O=C(O)c1ccccc1C(=O)N1CCN(Cc2ccc3c(c2)OCO3)CC1 | 4.4 | -4.0 | -4.8% | -0.6 | 14.7 | -2.6
Clc1ccc(CN2C3=NCCCN3c3ccccc32)cc1Cl | 15.4 | 3.6 | -3.2% | 0.9 | -6.9 | -0.5
CCOc1ccc(NCc2nnc(SCc3ccccc3Cl)n2-c2ccccc2)cc1 | 1.2 | -1.1 | -10.7% | 0.0 | -3.0 | -3.7
CC(C)(C)C(=O)N1CCN(c2c(Cl)cccc2[N+](=O)[O-])CC1 | 1.6 | -51.7* | -11.3% | -0.7 | 20.5 | -5.9
O=C(CCc1nc(-c2ccccc2F)no1)Nc1cccc(C(F)(F)F)c1 | 31.5* | -29.4 | -13.2% | 1.3 | -3.2 | -2.6
CCOC(=O)Cn1nc(C)n(-c2ccc(Br)cc2)c1=O | 1.6 | -47.6* | -10.0% | -0.4 | 3.9 | 13.8
COc1ccccc1CNC(=O)C1CCCN(S(=O)(=O)c2cccs2)C1 (configuration not stated) | -1.7 | 5.4 | -5.0% | 0.0 | 40.3* | 2.7
COc1ccc(CCC(=O)Nc2ccc(OC)c(S(=O)(=O)N3CCCCC3)c2)cc1OC | -1.4 | 2.8 | -25.7% | -0.5 | -0.7 | -4.5
CCCc1ccc(S(=O)(=O)NCCc2ccncc2)cc1 | 8.4 | -24.8 | -1.5% | -0.2 | 0.1 | -7.3
CC(Oc1ccc(C(C)(C)C)cc1)c1ccnc2nc(/N=C/N(C)C)nn12 (configuration not stated) | 46.4* | 0.4 | -8.8% | -0.3 | 25.4 | -6.3
